The record followed here is PubChem BioAssay (Tox21).

Unmarked numbers belong to inactive results. Calls come from the whole dose curve; as a rule, active = well fitted curve in the direction sought with a large enough effect in the repeat runs; inconclusive = weak or mixed curves; inactive = flat fitted curve, though single readings scatter.
% is set by controls: 0 for no effect and ±100 for the full control effect.

The test is described as follows: qHTS assay to test for compound auto fluorescence at 460 nm (blue) in HEK293 cells (AID 720678). The note with it: blue autofluorescence 405/460 nm; series mostly up to 91.3 µM; fluorescence, % of triamterene: at the top concentration. From the text:
National Center for Advancing Translational Sciences [NCATS]
NIH Chemical Genomics Center [NCGC]
U.S. Environmental Protection Agency [EPA]
National Institutes of Environmental Health Sciences [NIEHS]
National Toxicology Program [NTP]
U.S. Food and Drug Administration [FDA]
Compound auto fluorescence often interferes with screening of the compound library against various biological targets and signaling pathways. Some of these compounds may have fluorophoric properties. Such properties may interfere with the assay outputs resulting in false positives and/or negatives. To decrease such complications and ensure the compound activities are relevant in terms of biological response, the Tox21 10K compound library was screened for auto fluorescence.
From the fluorophores used as reporter signals in our screening assays, the auto fluorescence equivalencies of compounds against three fluorophores have been evaluated: Triamterene, Fluorescein and Rose Bengal sodium for blue, green and red fluorescence, respectively. The fluorescence intensities were measured using Excitation/Emission wavelengths at 405/460nm, 485/535nm and 540/590nm for blue, green and red labels, respectively. This assay includes the blue fluorescence data.
Tox21 Assay Protocol Summary:
2,000 HEK293 cells in 5 uL of culture medium containing 10% dialyzed FBS per well were dispensed into black wall/clear bottom 1536-well plates using a Multidrop Combi Dispenser (Thermo Scientific). The assay plates were incubated for 4-5 hr at 37C to allow cell attachment to the well bottom, followed by the transfer of 23 nL compound or DMSO vehicle by a pintool work station (Kalypsys, San Diego, CA). After the assay plates were incubated overnight at 37C and 5% CO2, fluorescence intensities in the assay plates were measured by an Envision (PerkinElmer, Shelton, CT) plate reader using three labels for measuring blue, green and red fluorescence at […] 460, 535 and 590nm respectively.
As to `C=CCCCCCCCCOC(C)=O`, the “fluorescence, % of triamterene” value was -0.0305%.
As for `CC(C)(C)OC=O`, the “fluorescence, % of triamterene” value is -0.0141% [at 95.7 µM].
In the case of `CC(C)OC(=O)C(C(=O)OC(C)C)=C1SC=CS1`, the “fluorescence, % of triamterene” value was 0.129% [at 46 µM].
As for `COc1cc(NS(=O)(=O)c2ccc(N)cc2)ncn1`, the figure is -0.148% [at 18.6 µM]; as for `Cc1cc(C)c(C)c(C)c1`, 0.0124%; as for `Cc1ccc(O)c(C(=O)c2ccccc2)c1`, 0.0005%.
As to `CC(C)(C)c1ccc(N)cc1`, the “fluorescence, % of triamterene” value is -0.113%.
With `CCCCC(CC)COC(=O)CC#N` (stereo not given), the “fluorescence, % of triamterene” value was -0.0748%.
In the case of `CC12CCCC=C1C(=O)OC2=O` (stereo not given), the “fluorescence, % of triamterene” value was 0.281%.
For `CCCCCCCC(=O)N(C)C`, the “fluorescence, % of triamterene” value was -0.0673%.
As for `CCCCCCCCCCCCCC(=O)OCC`, the figure is 0.0062%; as for `NS(=O)(=O)c1cc2c(cc1C(F)(F)F)NCNS2(=O)=O`, -0.352% [at 18.6 µM]; as for `CC(C)(C)C(=O)CCc1ccc(Cl)cc1`, -0.0075%.
Take `CC1(C)S[C@@H]2[C@H](NC(=O)Cc3ccccc3)C(=O)N2[C@H]1C(=O)O` (tested in a mixture with another compound): the “fluorescence, % of triamterene” value was 0.0958% [at 46 µM].
Take `Cc1ccc(O)c([N+](=O)[O-])c1`: the “fluorescence, % of triamterene” value is -0.0415% [at 95.7 µM].
The value for `CC(O)C(CO)C(C)O` (stereo not given) was 0.073% [at 95.7 µM]; that for `C=CCN1CCc2nc(N)sc2CC1` was -0.0031% [at 46 µM]; that for `c1cc2ccc3ccc4ccc5cccc6c(c1)c2c3c4c56` was 1.23% [at 3.72 µM].
As for `CC1(C)CC(N)CC(C)(C)N1`, the figure is -0.001%.
Regarding `Cc1ccc2cccnc2c1`, the “fluorescence, % of triamterene” value is 0.295%.
On to `NC(=O)CC[C@@H](N)C(=O)O`, for which the “fluorescence, % of triamterene” value was 0.0945% [at 46 µM].
As to `CC1(C)C(=O)C(C)(C)C1=O`, the “fluorescence, % of triamterene” value was 0.0491%.
As for `O=C(O)Cc1ccccc1Oc1ccc(Cl)cc1Cl`, the figure is -0.0486% [at 46 µM]; as for `CC(=O)Nc1ccc(S(=O)(=O)Nc2cc(C)on2)cc1`, 0.0081% [at 46 µM].
As for `C[C@@H]1CC[C@@]2(OC1)O[C@H]1C[C@H]3[C@@H]4CC[C@H]5C[C@@H](O)CC[C@]5(C)[C@H]4CC(=O)[C@]3(C)[C@H]1[C@@H]2C`, the figure is 0.0136% [at 18.6 µM].
The value for `N=C(N)S(=O)O` was -0.305%.
Take `C/C=C(\C)C=O`: the “fluorescence, % of triamterene” value was -0.006%.
As for `CC(C)C[P+](C)(CC(C)C)CC(C)C`, the figure is -0.0033%; as for `CCOC(=O)c1ccc(N(C)C)cc1`, 0.238%.
As for `CCOC(=O)COc1ccc2c(C)c(CCN(CC)CC)c(=O)oc2c1Cl`, the figure is -0.166% [at 46 µM].
As for `CCCCCCC(=O)c1ccccc1`, the figure is 0.0898%; as for `O=Cc1ccc(C(=O)O)cc1`, 0.054% [at 95.7 µM].
Take `CCC(C)SSC(C)CC` (stereo not given): the “fluorescence, % of triamterene” value is -0.0332%.
The value for `CCCCNCC` was -0.2%; that for `Cc1ccc(Br)cc1` was -0.189%.
With `O=CN1CCCCC1`, the “fluorescence, % of triamterene” value was -0.0896%.
As for `c1coc(Cn2cccc2)c1`, the figure is 0.028%.
With `C=CC(=O)OCCOCCOCC`, the “fluorescence, % of triamterene” value was 0.0147%.
Take `CCCCCCCCCCCBr`: the “fluorescence, % of triamterene” value is 0.0399% [at 46 µM].
The value for `COc1ccc2cc(CCC(C)=O)ccc2c1` was 0.0581% [at 18.6 µM].
